This is an account of results in ChEMBL document CHEMBL1961873, “Compounds: GSK PKIS; Assays: Nanosyn kinase panel” (2012).

Usually inhibition stands for the drop in the measured response relative to a control, in per cent.

Assay [1] deals with T1, Mitogen-activated protein kinase 12 (Homo sapiens) (UniProt P53778).
T1 sequence (whole entry): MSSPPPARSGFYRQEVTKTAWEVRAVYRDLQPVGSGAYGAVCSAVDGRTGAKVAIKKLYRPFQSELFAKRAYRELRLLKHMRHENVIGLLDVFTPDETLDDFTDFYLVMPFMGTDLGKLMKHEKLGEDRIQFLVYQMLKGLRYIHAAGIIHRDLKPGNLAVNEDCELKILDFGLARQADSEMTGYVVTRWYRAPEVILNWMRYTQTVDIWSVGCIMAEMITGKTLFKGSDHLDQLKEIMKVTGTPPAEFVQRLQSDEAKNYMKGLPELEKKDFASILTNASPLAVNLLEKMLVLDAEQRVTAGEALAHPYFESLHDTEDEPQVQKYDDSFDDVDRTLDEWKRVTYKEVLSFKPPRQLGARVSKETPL
The note with it: at 1 µM.

The target in assay [2] is SRSF protein kinase 1 (Homo sapiens) (UniProt Q96SB4). The note with it: at 0.1 µM.
Chain of SRSF protein kinase 1 (Homo sapiens) (Q96SB4 whole entry): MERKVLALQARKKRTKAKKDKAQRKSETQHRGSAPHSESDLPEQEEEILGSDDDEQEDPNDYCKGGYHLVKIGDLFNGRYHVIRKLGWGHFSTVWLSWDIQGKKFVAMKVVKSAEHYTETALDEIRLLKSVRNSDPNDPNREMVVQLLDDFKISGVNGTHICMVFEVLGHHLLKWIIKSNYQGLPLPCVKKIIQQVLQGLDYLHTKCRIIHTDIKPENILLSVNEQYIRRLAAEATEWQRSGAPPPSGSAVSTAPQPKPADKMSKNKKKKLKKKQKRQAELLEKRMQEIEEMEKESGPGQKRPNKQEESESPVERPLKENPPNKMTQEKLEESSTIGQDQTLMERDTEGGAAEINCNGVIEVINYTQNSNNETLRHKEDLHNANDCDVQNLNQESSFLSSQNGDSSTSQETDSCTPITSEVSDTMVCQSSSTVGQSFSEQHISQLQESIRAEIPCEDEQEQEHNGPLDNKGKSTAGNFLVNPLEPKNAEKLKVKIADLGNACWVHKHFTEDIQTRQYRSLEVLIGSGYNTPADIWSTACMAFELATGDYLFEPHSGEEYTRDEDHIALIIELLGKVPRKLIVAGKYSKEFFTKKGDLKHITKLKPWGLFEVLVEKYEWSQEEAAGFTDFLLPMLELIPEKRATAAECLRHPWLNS
For assay [3] the target is unchanged. The note with it: at 1 µM.
Assay [4] deals with Phosphatidylinositol 4,5-bisphosphate 3-kinase catalytic subunit alpha isoform (Homo sapiens) (UniProt P42336). The note with it: at 0.1 µM.
Chain of Phosphatidylinositol 4,5-bisphosphate 3-kinase catalytic subunit alpha isoform (Homo sapiens) (P42336 whole entry, canonical isoform): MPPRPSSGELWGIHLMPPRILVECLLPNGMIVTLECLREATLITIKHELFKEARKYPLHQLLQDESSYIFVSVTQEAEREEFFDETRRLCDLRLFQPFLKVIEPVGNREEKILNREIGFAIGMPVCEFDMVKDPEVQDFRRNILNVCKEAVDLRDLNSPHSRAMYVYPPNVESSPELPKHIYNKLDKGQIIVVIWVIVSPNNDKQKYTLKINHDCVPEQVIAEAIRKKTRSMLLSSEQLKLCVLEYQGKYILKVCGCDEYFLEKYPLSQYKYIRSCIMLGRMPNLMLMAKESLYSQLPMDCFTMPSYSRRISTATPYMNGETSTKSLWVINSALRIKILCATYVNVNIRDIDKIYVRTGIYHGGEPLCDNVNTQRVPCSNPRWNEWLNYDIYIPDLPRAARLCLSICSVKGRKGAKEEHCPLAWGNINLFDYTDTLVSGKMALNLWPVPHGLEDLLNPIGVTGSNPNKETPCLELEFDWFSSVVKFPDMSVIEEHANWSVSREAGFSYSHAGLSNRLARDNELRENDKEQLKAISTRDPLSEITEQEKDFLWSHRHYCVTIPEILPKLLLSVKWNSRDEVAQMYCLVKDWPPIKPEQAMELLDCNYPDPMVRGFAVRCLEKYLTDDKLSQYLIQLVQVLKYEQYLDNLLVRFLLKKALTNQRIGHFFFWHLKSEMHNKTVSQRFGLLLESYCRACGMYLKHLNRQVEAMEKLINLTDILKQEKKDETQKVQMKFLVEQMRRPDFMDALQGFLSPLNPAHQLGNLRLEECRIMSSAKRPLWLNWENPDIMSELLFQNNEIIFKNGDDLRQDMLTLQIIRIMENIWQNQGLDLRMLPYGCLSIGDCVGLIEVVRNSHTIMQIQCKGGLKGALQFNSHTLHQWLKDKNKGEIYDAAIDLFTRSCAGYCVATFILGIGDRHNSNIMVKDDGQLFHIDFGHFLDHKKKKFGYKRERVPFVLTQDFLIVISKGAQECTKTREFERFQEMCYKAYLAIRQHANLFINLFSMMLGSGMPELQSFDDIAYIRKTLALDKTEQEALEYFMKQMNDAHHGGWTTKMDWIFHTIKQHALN
The target is the same in assay [5]. The note with it: at 1 µM.
The target in assay [6] is T2, Phosphatidylinositol 4,5-bisphosphate 3-kinase catalytic subunit delta isoform (Homo sapiens) (UniProt O00329).
T2 sequence (whole entry): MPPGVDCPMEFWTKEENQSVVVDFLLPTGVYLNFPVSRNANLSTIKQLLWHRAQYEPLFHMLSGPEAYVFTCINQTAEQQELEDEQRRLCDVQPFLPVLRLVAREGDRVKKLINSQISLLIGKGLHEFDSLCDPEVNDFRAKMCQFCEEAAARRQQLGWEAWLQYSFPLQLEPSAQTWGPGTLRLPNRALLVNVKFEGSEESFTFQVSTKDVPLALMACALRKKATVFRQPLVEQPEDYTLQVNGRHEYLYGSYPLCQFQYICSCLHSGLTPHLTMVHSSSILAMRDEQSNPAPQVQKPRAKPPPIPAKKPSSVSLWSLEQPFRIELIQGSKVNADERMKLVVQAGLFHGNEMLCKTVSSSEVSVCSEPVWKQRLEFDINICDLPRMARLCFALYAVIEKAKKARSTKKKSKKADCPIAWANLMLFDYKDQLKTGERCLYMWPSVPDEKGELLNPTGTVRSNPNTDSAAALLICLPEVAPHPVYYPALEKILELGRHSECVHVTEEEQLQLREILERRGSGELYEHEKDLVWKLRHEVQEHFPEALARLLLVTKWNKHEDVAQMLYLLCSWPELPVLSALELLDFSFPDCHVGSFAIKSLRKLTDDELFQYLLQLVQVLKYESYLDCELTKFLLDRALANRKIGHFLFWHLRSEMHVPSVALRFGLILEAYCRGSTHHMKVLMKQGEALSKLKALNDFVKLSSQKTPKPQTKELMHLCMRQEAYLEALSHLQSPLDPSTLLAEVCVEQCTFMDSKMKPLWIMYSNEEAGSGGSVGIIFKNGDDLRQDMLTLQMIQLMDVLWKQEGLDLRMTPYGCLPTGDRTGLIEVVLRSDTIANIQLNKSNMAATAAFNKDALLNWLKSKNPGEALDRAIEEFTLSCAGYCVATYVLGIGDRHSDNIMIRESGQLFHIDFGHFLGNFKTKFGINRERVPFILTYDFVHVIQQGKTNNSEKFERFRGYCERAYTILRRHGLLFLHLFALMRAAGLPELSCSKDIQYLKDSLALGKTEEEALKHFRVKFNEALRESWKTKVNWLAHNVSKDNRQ
The note with it: at 0.1 µM.

In assay [7] the target is T2, Phosphatidylinositol 4,5-bisphosphate 3-kinase catalytic subunit delta isoform (Homo sapiens). The note with it: at 1 µM.
Assay [8] concerns the target Phosphatidylinositol 4-kinase beta (Homo sapiens) (UniProt Q9UBF8). The note with it: at 0.1 µM.
The target is the same in assay [9]. The note with it: at 1 µM.
Assay [10] concerns the target Sphingosine kinase 1 (Homo sapiens) (UniProt Q9NYA1). The note with it: at 0.1 µM.
For assay [11] the target is unchanged. The note with it: at 1 µM.
In assay [12] the target is T3, Sphingosine kinase 2 (Homo sapiens) (UniProt Q9NRA0).
T3 sequence (whole entry): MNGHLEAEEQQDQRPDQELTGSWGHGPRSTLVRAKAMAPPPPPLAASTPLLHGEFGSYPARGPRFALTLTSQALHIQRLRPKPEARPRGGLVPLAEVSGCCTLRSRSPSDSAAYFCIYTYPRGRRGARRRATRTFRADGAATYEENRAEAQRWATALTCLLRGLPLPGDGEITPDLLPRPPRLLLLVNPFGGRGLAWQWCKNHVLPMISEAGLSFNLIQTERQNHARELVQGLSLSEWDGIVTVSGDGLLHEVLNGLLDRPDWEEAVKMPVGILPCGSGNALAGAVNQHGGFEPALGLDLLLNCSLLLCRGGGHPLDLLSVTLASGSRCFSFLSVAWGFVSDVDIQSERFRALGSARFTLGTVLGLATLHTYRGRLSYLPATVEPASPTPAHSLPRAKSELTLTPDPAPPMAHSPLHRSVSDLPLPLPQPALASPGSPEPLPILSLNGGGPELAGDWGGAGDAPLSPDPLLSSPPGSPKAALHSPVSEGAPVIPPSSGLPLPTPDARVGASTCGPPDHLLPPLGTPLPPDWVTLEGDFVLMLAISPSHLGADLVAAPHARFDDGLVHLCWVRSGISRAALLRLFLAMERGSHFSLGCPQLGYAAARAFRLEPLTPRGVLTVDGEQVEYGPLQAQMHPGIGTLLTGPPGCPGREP
The note with it: at 0.1 µM.

Assay [13] concerns the target T3, Sphingosine kinase 2 (Homo sapiens). The note with it: at 1 µM.
In assay [14] the target is Casein kinase II subunit alpha (Homo sapiens) (UniProt P68400). The note with it: at 0.1 µM.
Chain of Casein kinase II subunit alpha (Homo sapiens) (P68400 whole entry, looked up): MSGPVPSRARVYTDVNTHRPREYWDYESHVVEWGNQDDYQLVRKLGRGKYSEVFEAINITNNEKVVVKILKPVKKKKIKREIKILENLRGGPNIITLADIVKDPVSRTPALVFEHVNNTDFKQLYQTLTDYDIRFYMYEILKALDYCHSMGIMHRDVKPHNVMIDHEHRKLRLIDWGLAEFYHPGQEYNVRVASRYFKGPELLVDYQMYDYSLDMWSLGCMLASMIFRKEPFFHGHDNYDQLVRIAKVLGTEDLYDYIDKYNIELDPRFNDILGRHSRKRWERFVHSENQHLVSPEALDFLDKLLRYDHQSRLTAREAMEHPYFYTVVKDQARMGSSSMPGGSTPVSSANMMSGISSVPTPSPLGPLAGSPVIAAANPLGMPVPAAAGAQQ
Assay [15] has the same target. The note with it: at 1 µM.
Assay [16] addresses T4, Inhibitor of nuclear factor kappa-B kinase subunit alpha (Homo sapiens) (UniProt O15111).
T4 sequence (whole entry): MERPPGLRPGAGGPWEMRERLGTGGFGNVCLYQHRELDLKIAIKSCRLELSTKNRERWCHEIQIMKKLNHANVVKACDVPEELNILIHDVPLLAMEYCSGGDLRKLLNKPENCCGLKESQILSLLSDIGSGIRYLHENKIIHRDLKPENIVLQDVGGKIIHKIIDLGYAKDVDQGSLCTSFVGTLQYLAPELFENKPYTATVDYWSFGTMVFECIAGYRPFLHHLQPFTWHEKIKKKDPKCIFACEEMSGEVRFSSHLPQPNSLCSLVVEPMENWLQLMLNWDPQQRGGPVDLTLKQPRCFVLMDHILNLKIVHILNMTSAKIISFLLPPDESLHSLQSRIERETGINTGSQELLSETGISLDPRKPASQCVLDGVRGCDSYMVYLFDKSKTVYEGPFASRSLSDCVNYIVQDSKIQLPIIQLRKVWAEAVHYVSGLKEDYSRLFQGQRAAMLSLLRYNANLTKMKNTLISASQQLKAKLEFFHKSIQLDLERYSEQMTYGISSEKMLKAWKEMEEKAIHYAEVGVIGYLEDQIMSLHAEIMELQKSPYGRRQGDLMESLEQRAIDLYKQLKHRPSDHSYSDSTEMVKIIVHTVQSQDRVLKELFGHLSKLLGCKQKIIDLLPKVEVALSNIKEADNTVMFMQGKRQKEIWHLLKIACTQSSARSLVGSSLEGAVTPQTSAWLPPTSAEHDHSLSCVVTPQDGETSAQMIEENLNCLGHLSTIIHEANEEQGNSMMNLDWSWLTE
The note with it: at 0.1 µM.

Assay [17] has as its target T4, Inhibitor of nuclear factor kappa-B kinase subunit alpha (Homo sapiens). The note with it: at 1 µM.
For assay [18], the target named is T5, Inhibitor of nuclear factor kappa-B kinase subunit beta (Homo sapiens) (UniProt O14920).
T5 sequence (whole entry): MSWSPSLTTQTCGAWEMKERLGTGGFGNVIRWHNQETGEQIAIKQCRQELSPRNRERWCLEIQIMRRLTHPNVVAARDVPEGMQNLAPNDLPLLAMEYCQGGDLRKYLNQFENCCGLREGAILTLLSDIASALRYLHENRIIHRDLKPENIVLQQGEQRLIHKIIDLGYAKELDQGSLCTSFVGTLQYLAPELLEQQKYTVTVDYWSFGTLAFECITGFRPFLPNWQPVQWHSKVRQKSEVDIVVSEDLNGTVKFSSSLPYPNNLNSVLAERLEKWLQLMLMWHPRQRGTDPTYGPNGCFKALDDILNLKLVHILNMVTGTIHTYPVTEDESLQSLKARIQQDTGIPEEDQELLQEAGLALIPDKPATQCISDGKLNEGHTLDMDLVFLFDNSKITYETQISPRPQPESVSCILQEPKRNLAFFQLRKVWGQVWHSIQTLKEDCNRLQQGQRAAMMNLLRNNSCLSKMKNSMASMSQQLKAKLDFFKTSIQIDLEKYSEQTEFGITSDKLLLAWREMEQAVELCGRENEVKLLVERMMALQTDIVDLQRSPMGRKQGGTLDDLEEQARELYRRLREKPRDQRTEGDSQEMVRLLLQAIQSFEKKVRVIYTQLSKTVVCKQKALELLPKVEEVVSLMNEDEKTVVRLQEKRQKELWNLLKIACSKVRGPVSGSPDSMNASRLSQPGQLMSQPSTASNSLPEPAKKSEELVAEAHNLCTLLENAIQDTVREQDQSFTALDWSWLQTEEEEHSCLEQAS
The note with it: at 0.1 µM.

In assay [19] the target is T5, Inhibitor of nuclear factor kappa-B kinase subunit beta (Homo sapiens). The note with it: at 1 µM.
Assay [20] concerns the target T6, Inhibitor of nuclear factor kappa-B kinase subunit epsilon (Homo sapiens) (UniProt Q14164).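 Further: mean inhibition of IKKε reported, from the GSK PKIS dataset.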
T6 sequence (whole entry): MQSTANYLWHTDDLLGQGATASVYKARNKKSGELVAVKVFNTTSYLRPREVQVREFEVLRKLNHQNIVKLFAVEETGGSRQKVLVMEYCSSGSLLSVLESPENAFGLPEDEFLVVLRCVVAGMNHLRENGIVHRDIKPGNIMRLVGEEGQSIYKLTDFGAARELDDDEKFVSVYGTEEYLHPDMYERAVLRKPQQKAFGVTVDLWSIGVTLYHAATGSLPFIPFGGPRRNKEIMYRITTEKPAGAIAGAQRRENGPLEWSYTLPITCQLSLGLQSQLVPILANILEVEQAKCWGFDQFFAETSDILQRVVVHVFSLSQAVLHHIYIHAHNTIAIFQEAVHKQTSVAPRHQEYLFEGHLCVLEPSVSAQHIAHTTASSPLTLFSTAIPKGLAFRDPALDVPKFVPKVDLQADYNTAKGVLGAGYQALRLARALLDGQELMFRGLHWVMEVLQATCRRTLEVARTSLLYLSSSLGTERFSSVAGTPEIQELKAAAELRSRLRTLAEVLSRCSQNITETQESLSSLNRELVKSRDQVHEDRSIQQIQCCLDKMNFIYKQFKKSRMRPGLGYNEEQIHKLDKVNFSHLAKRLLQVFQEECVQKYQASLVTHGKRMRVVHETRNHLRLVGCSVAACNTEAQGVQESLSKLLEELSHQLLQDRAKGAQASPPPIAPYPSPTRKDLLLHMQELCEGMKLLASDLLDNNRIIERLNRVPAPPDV
The note with it: at 0.1 µM.

Molecules are shown by their SMILES. Where “and” joins values, the source holds several entries; their conditions need not be identical. Equal entries are not always repeated.

Chain of Sphingosine kinase 1 (Homo sapiens) (Q9NYA1 whole entry): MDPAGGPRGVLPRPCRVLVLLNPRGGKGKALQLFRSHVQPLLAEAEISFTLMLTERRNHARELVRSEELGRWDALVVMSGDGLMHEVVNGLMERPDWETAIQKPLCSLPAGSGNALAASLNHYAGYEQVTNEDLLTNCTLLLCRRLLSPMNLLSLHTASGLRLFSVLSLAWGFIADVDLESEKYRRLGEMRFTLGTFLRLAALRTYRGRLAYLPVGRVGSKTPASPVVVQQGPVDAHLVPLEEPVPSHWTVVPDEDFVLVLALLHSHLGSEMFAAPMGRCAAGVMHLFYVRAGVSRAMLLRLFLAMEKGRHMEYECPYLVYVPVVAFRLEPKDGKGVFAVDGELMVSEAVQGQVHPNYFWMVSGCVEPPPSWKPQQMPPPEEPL
Chain of Phosphatidylinositol 4-kinase beta (Homo sapiens) (Q9UBF8 2-816 limits assumed): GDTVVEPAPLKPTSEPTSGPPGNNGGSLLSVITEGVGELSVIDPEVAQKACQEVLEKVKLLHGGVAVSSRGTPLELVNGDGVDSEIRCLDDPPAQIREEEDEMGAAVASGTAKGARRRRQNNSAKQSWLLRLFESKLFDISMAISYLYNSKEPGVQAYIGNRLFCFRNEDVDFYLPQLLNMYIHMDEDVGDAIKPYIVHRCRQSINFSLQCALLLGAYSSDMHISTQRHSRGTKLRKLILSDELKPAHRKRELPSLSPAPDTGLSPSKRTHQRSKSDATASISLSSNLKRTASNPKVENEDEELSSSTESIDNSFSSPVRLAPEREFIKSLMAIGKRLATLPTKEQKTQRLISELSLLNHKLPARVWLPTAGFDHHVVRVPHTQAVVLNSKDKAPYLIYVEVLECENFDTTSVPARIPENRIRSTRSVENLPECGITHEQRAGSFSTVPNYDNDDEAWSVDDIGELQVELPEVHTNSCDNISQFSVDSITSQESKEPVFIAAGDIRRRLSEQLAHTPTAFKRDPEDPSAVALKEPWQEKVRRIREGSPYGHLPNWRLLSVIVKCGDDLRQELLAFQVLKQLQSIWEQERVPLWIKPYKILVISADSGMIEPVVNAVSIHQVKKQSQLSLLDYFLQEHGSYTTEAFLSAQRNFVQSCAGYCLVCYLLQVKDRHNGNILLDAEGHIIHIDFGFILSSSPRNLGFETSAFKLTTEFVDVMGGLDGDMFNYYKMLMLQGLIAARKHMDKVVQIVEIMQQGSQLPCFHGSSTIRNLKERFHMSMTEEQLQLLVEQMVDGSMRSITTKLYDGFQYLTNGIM

As for `CN1CCC(C(=O)Nc2n[nH]c3nc(-c4ccc(O)cc4)c(Br)cc23)CC1`, the inhibition in assay [1] was 7.35% and 7.26%; in [2], -0.9% and -1.12%; in assay [3] it was 0.97% and -0.81%; in assay [4], 4.19% and 1.14%; in assay [5] it was 2.06% and 2.14%; in assay [6] it was 1.92% and 0.51%. Besides, the inhibition was 1.89% and 0.99% in assay [7]; 2.14% in assay [8]; -0.62% and 1.07% in assay [9]; 1.72% and 4.51% in assay [10]; 0.24% and -1.35% in assay [11]; 0.67% and 1.32% in assay [12]. For the same compound, the inhibition is 1.49% and 0% in [13]; 6.41% and 0.96% in assay [14]; 13.3% and 1.03% in assay [15]; 1.72% and -1.22% in assay [16]; -1.54% and 2.39% in assay [17]; 6.9% and 3.32% in assay [18]. The inhibition is 12.8% and 4.3% in [19]; 8.54% and 3.19% in assay [20].

Take `NC(=O)c1ccc2c(-c3ccnc(NCCCO)n3)c(-c3ccc(F)cc3)nn2c1`: the inhibition is 3.04% in assay [1]; -2.08% in assay [2]; -2.11% in [3]; 2.83% in [4]; 6.09% in assay [5]; 2.78% in [6]. The inhibition in assay [7] was 6.2%; in [8], -2.18%; in [9], 3.6%; in [10], -2.85%; in [11], -1.09%; in [12], 0.78%. Besides, the inhibition in assay [13] was -0.19%; in assay [14] it was 3.49%; in assay [15], 3.53%; in [16], 8.35%; in assay [17], 4.86%; in [18], 7.11%. Also, the inhibition in assay [19] was 2.1%; in assay [20], 4.91%.

In the case of `COc1ccc(-c2nn3ncccc3c2-c2ccnc(Nc3ccc(F)c(F)c3)n2)cc1`, the inhibition is 2.57% in assay [1]; -0.49% in [2]; 4.3% in [3]; 4.28% in [4]; 3.75% in assay [5]; 1.6% in assay [6]. The inhibition was 1.61% in [7]; -1.35% in assay [8]; -6.41% in assay [9]; -0.41% in assay [10]; -4.19% in assay [11]; 5.2% in [12]. Also, the inhibition in [13] came out at 0%; in assay [14] it was 5.76%; in assay [15], 10.5%; in assay [16], 3.55%; in [17], 8.81%; in assay [18], 4.66%. Also, the values for the inhibition in [19] and in assay [20] were 5.58% and 9.89%, respectively.
